# In PubChem BioAssay (Tox21):
# Records with an inconclusive call do not appear. Entries that show only a call come without a potency. A number with no mark means an inactive call. Active and inactive are the calls of the source. The call rests on the fitted dose curve; in most records, active means well fitted cell-killing curve with a large enough effect in the repeat runs; inconclusive means weak or mixed curves; inactive means flat fitted curve, though single readings scatter.
# Test: qHTS assay to identify small molecule antagonists of the estrogen related receptor (ERR) signaling pathway from Tox21 library - cell viability counter screen (AID 1224834); further: nearly all actives have a fitted effect of over 30% in size
# Settings: ERR reporter cells viability, CellTiter-Fluor, 17.5 h; series mostly up to 92.4 µM; viability change, negative = cytotoxic: at the top concentration
# Method in brief: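 ERR reporter cells, 2,000 per well, rested 6 h, then exposed to compound in DMSO for 17.5 hours at 37 C. Viability read as fluorescence after 30 min with CellTiter-Fluor.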
# Potency means the concentration at half of the fitted maximal effect.
SMILES,Potency,"viability change, negative = cytotoxic"
OCC(O)CCl (centres undefined),inactive,–
CNCC(O)c1ccc(O)cc1 (centres undefined),inactive,–
Cl[C@H]1OCCO[C@@H]1Cl,inactive,–
O=C(O)CCCc1ccc(N(CCCl)CCCl)cc1,inactive,–
N#CN=C(N)N,inactive,–
N#Cc1cccc(C#N)c1,inactive,–
COC(C)(C)CCCC(C)C/C=C/C(C)=C/C(=O)OC(C)C (centres undefined),inactive,–
Nc1cccc(Cl)c1,–,4.36%
Clc1cnc(Oc2ccc(Oc3ncc(Cl)cc3Cl)cc2)c(Cl)c1,inactive,–
Cc1cc(O)ccc1Cl,inactive,–
C=CCN=C=S,inactive,–
Cc1ccc(O)c(C)c1,inactive,–
CSc1nnc(C(C)(C)C)c(=O)n1N,inactive,–
Cc1cc(Cl)ccc1OC(C)C(=O)O (centres undefined),inactive,–
O=[N+]([O-])c1ccc(Cl)c(Cl)c1,inactive,–
FC(F)(F)c1ccc(Cl)cc1,inactive,–
CNC(=O)Oc1cccc2ccccc12,inactive,–
Sc1ccccc1,inactive,–
CNC(=O)O/N=C/C(C)(C)S(C)=O (centres undefined),inactive,–
CCNc1nc(Cl)nc(NC(C)C)n1,inactive,–
O=[N+]([O-])c1cc([As](=O)(O)O)ccc1O,60.7 µM (active),–
O=C(O)Cc1ccccc1,inactive,–
CN(C)C(=O)Nc1cccc(C(F)(F)F)c1,inactive,–
CNC(=O)O/N=C/C(C)(C)SC,inactive,–
CC(C)CCCCCCOC(=O)c1ccccc1C(=O)OCCCCCCC(C)C,inactive,–
C=CC#N,inactive,–
O=C(O)C1C(C(=O)O)C2(Cl)C(Cl)=C(Cl)C1(Cl)C2(Cl)Cl (centres undefined),inactive,–
Cc1cccc(N)c1,inactive,–
CN(C)NC(=O)CCC(=O)O,inactive,–
